Potency and affinity values are given separately. Calls of active or inactive are those of the source. The rule behind the calls is not given here.
biological target: Acyl-homoserine lactone acylase PvdQ (Pseudomonas aeruginosa (strain ATCC 15692 / DSM 22644 / CIP 104116 / JCM 14847 / LMG 12228 / 1C / PRS 101 / PAO1)) (UniProt Q9I194); test: P. aeruginosa PvdQ acylase inhibitors, dose response, biochemical, fluorescence, plate reader and imaging, cherry-picks (AID 493231); settings: purified PvdQ acylase, fluorogenic substrate; series mostly up to 10 µM; activity change, negative = inhibition: at the top concentration;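 note: 0% = neutral control wells and -100% = reference inhibitor wells; more negative values mean stronger inhibition of the acylase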
Sequence (Q9I194 whole entry, looked up): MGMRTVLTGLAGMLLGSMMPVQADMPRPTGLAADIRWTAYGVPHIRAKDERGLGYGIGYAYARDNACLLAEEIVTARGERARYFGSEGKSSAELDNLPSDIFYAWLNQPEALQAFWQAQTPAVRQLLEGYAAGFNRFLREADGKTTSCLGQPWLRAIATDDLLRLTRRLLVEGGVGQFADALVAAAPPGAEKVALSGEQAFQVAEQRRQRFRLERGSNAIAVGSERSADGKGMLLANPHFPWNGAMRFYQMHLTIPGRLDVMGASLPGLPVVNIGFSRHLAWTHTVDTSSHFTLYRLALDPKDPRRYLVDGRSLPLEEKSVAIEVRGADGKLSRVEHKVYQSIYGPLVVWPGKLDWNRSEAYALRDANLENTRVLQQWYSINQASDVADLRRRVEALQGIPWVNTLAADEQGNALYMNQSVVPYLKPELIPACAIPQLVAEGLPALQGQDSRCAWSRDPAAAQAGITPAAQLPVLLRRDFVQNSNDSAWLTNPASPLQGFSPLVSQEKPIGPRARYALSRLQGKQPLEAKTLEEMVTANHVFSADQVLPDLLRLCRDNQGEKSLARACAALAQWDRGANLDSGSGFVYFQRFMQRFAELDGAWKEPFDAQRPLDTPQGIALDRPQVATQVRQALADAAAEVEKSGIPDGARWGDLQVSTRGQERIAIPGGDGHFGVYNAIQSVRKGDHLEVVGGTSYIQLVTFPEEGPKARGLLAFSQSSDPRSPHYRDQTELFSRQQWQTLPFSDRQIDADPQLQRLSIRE

SMILES | activity change, negative = inhibition
O=C(O)CC1S/C(=N/N=C/C=C/c2ccccc2)NC1=O (stereo not given) | -7.29 unspecified (inactive)
Cc1ccccc1OCCSc1nnc(-c2ccncc2)n1C | -0.806 unspecified (inactive)
CSC(=S)N/N=C/c1ccccc1 | 8.93 unspecified (inactive)
Cc1nn(S(=O)(=O)c2ccccc2)c(C)c1S(=O)(=O)N1CCOCC1 | 14.9 unspecified (inactive)
Cc1ccsc1C(=O)NCCC(c1ccccc1)c1ccccc1 | 5.69 unspecified (inactive)
CC1CCCCC1NS(=O)(=O)c1ccc(S(=O)(=O)N2CCCC2)cc1 (stereo not given) | 13.8 unspecified (inactive)
O=C(NCCc1ccc2c(c1)OCCO2)c1ccccc1F | -6.28 unspecified (inactive)
CS(=O)(=O)c1ccc(Cl)c(NC(=O)COC(=O)c2ccc(F)cc2Cl)c1 | 7.09 unspecified (inactive)
COc1ccc(-c2nn(-c3ccccc3)cc2/C=C2/SC(=S)N(CCC(=O)O)C2=O)cc1 | -8.74 unspecified (inactive)
COc1ccc(Cl)cc1C(=O)Nc1ccc(N(C)C(C)=O)cc1 | 8.04 unspecified (inactive)
Cc1cc(=O)[nH]c(SCC(=O)Nc2ccc(Br)cn2)n1 | 6.43 unspecified (inactive)
c1ccc(-c2cnc(C3CCCCC3)o2)cc1 | -5.14 unspecified (inactive)
Nc1nc(-c2ccc(Cl)cc2)nn1C(=O)c1ccco1 | 11.3 unspecified (inactive)
CCN(c1ccccc1)S(=O)(=O)c1cc(C(=O)Nc2ccccc2Cl)ccc1F | 2.14 unspecified (inactive)
CC1CC(Nc2ccccc2)c2ccccc2N1C(=O)c1ccco1 (stereo not given) | 5.12 unspecified (inactive)
CC(=O)N/C(=N/c1nc(C)cc(C)n1)Nc1ccc(C)cc1C | -9.63 unspecified (inactive)
CCCc1nc2sc3ccccc3c(=O)c2c(=O)n1Cc1ccccc1 | 11 unspecified (inactive)
CCCc1nnc(NC(=O)Cn2cnc3ccccc3c2=O)s1 | 1.15 unspecified (inactive)

SMILES | activity change, negative = inhibition
COc1ccc(-c2cn3cc(C)ccc3n2)cc1F | -2.17 unspecified (inactive)
CS(=O)(=O)c1ccc2sc(NC(=O)c3cc4ccccc4o3)nc2c1 | 4.5 unspecified (inactive)
CN(c1ccc(C(=O)Nc2ccc3c(c2)OCCO3)cc1)S(C)(=O)=O | -1.33 unspecified (inactive)
COc1ccc(C2NCCc3c2[nH]c2ccccc32)cc1COc1ccc(F)cc1 (stereo not given) | -8.73 unspecified (inactive)
CCOC(=O)C1CCCN(C(=O)c2cc(S(=O)(=O)N(C)C)ccc2N2CCCC2)C1 (stereo not given) | -100 unspecified (inactive)
COc1ccc2cc(C)c3nnc(SCC(=O)Nc4cc(OC)c(OC)cc4C(=O)O)n3c2c1 | 12.9 unspecified (inactive)
CCOc1ccccc1-c1cc(-c2n[nH]c(=S)n2CC)c2ccccc2n1 | 3.92 unspecified (inactive)
CCOc1ccc(NC(=O)NCc2cccn2C)cc1 | -6.12 unspecified (inactive)
O=C(OCc1nc2ccccc2s1)c1ccc([N+](=O)[O-])o1 | 7.21 unspecified (inactive)
Clc1ccc2nc3c4ccccc4cnn3c2c1 | -7.83 unspecified (inactive)
Cc1ccc(N(c2ncnc(N)c2[N+](=O)[O-])C2CCCCC2)cc1 | 9 unspecified (inactive)
OC(CN1CCOCC1)Cn1c(-c2cccc(Cl)c2)nc2ccccc21 (stereo not given) | -1.48 unspecified (inactive)
COC(=O)C(C(=O)OC)c1ncccc1[N+](=O)[O-] | 7.66 unspecified (inactive)
CN1C(=O)S/C(=C\c2ccc(-n3cncn3)cc2)C1=O | -1.58 unspecified (inactive)
CC(=O)c1c(C)[nH]c(C(=O)COC(=O)c2cccs2)c1C | -0.196 unspecified (inactive)
Cc1ccc2nc(-c3ccc(O)cc3)oc2c1 | 4.15 unspecified (inactive)
COc1ccc(S(=O)(=O)NCCc2ccccc2)c2cccnc12 | 15 unspecified (inactive)
